# Only some compounds are listed: those with a hit (about 7.5% of all), similar ones and a draw of the others.
# NPC1 promoter act: qHTS Assay for NPC1 Promoter Activators; hit rate 2.4% among 320,000; Potency, µM (series often up to 9.22 µM), for inactives: top-dose activation, most hits filed as activators; AID 485313, 2010; Huh7 NPC1 promoter luciferase reporter, 24 h; also: % of control where 0% means no effect; nearly all actives have a fitted effect of over 60% in size
#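 Huh7 reporter cells (NPC1 promoter driving luciferase) are dosed with compound for 24 h at 37 °C, 5% CO2; luciferase detection reagent is then added and luminescence measured after 10 min at ambient temperature.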
# Rab9 prom act: qHTS Assay for Rab9 Promoter Activators; hit rate 2.8% among 320,000; Potency, µM (top dose mostly 9.22 µM), inactives show at the highest dose activation, negative = inhibition, usual class: activators; Huh7 Rab9 promoter-luciferase reporter, luminescence, 24 h; also: % of control where 0% means no effect; nearly all actives have a fitted effect of over 60% in size
#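 Huh7 cells stably carrying Rab9 promoter–luciferase reporter, plated 1500 cells/well, compound added after 2 h and incubated 24 h at 37 °C; luciferase luminescence then read after 10 min with detection reagent.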
# SMN2 splice enh: qHTS Assay for Enhancers of SMN2 Splice Variant Expression; AID 1458, 2008; hit rate 2.8% among 210,000; Potency, µM (doses to about 46.1 µM), inactives show top-dose activity change, positive = activation, actives largely listed as activators; HEK293 SMN2-luciferase splicing reporter, luminescence, 30-36 h; also: % of control where 0% means no effect; nearly all actives have a fitted effect of over 55% in size
#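 HEK293 cells carry an SMN2 minigene-luciferase reporter in which exon 7 inclusion puts luciferase in frame. Cells were seeded at 2000 cells/well, attached for 10-12 hours, then exposed to compounds for 30-36 hours at 37C before ONE-Glo luminescence.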
# FLuc modulator: qHTS profiling assay for firefly luciferase inhibitor/activator using purifed enzyme and Km concentrations of substrates (counterscreen for miR-21 project) | purified FLuc, Km substrates, luminescence inhibition | Luciferin 4-monooxygenase (Photinus pyralis), P08659 | hit rate 6.9% among 360,000 | Potency, µM (doses to about 57.5 µM), for inactives: at the top dose activity change, negative = inhibition, hits mostly inhibitors;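 also: plate controls were vehicle for no effect and reference inhibitor for full effect; nearly all actives have a fitted effect of over 55% in size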
# Target sequence (P08659 whole entry, looked up): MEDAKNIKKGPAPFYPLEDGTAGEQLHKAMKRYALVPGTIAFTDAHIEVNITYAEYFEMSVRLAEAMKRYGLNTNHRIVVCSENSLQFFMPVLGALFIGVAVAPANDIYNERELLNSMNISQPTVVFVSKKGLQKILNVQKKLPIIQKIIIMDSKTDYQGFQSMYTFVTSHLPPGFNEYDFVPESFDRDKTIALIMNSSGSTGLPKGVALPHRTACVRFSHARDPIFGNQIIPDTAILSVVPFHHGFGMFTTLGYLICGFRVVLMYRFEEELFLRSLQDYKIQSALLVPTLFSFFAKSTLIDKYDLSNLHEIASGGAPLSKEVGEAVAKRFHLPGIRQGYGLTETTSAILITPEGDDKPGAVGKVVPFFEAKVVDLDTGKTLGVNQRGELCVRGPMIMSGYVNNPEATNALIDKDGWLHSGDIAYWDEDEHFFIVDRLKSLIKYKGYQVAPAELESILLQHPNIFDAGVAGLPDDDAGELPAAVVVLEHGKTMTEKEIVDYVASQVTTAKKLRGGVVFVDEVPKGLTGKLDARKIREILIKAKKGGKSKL
#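 Biochemical qHTS of compounds, final roughly 60 µM downward over six points, against 10 nM purified firefly luciferase using Km concentrations of substrates (10 uM D-luciferin, 10 uM ATP) in Tris acetate pH 7.5 buffer; luminescence output.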
# ELG1 genotoxic: qHTS screen for small molecules that induce genotoxicity in human embryonic kidney (HEK293T) cells expressing luciferase-tagged ELG1 | HEK293T ELG1-luciferase reporter, luminescence, 16 h | Potency, µM (series often up to 46 µM), inactives show at the top dose activity change, positive = activation, hits mostly activators | hit rate 1.3% among 330,000; also: % of control where 0% means no effect; nearly all actives have a fitted effect of over 60% in size
#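 Reporter readout depends on ELG1 protein level, which increases with genetic stress. After 16 hr compound exposure at 37 °C, luciferase activity was quantified using ONE-Glo.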
# * marks the source's active call; other numbers are inactive results; ? = inconclusive; / = no result shown; [ ] = another dose, or the depositor's remark. Calls follow the shape of the dose curve; as a rule, active = well fitted curve in the direction sought with a large enough effect; inconclusive = small, poorly fitted or top-dose-only effect, or another doubt; inactive = no such curve, though single readings can be large; an effect the other way counts as inactive or inconclusive. Potency is read from the fitted curve at half-maximal effect.
SMILES,NPC1 promoter act,Rab9 prom act,SMN2 splice enh,FLuc modulator,ELG1 genotoxic
CN(CCc1ccccn1)C(=O)CCc1nnc(CCCc2ccccc2)o1,?,?,/,15.1µM*,?
Cc1sc(NC(=O)C2=COCCO2)c(C(N)=O)c1C,13.9%,21.8%,/,16.9µM*,28.3%
CC(NC(=O)CCCn1c(=O)c2cccn2c2cccnc21)c1ccccc1 (stereo not given),/,/,/,-1.9%,/
COc1cc(/C=N/NC(=O)c2cc(-c3cccn3C)n[nH]2)cc(OC)c1OC,-2.8%,2.0%,?,?,-3.2%
CN(C)c1ccc(N=c2sc3ccccc3n2C)cc1,?,?,-4.9%,6.01µM*,6.51µM*
Cc1cc(C(=O)N/N=C2\CC(=O)CC(C)(C)C2)c(C)n1-c1ccccc1,0.3%,-2.9%,-48.5%,-18.0%,0.7%
CS(=O)(=O)N1CCN(c2ccc(NC(=O)c3ccc([N+](=O)[O-])o3)cc2)CC1,?,2.24µM*,/,-16.3%,?
Cc1ccc(/C=N/Nc2cc(C)nc(NCc3ccccc3)n2)cc1,-1.9%,-5.5%,/,10.7µM*,-5.4%
COCC(=O)N(Cc1cc2cccc(C)c2[nH]c1=O)c1ccccc1,-1.0%,1.7%,/,0.6%,-1.5%
CCCC(C(=O)O)n1c(O)c(C=C2N=c3ccccc3=N2)sc1=S (stereo not given),-2.3%,3.3%,/,?,-1.3%
CCc1nnc2c(N3CCN(c4cc(Cl)ccc4C)CC3)nc3ccccc3n12,/,/,/,-1.3%,/
Clc1ccsc1-c1ccc2ccccc2n1,?,?,?,10.7µM*,?
O=C(N/N=C(\c1ccccc1)c1ccccn1)c1cccc([N+](=O)[O-])c1,-25.4%,-7.0%,-107.8%,0.3%,?
CCOC(=O)c1ccc(CN(Cc2ccc(F)cc2)S(=O)(=O)c2ccc(F)c(C(=O)Nc3ccc(Cl)cc3F)c2)cc1,/,/,/,-2.2%,/
COC(=O)C1CCN(C(=O)[C@H](C)NC(=O)C2CC(=O)N(c3ccc(F)cc3)C2)CC1 (stereo not given in full),-3.7%,-2.4%,/,0.6%,-0.3%
Cc1cc(C)n(CCc2nc3c4ccccc4nc(N4CCN(c5ccccc5)CC4)n3n2)n1,/,/,-9.0%,-6.7%,/
COc1ccc(CCNC(=O)CSc2nnc(-c3ccco3)c(-c3ccco3)n2)cc1OC,3.7%,-2.1%,/,?,7.1%
CCOC(=O)c1csc(-c2sccc2Br)n1,2.51µM*,3.16µM*,/,1.9µM*,5.17µM*
C=CCN=c1scc(-c2ccccc2)n1/N=C/c1ccccn1,2µM*,1.26µM*,4.47µM*,2.39µM*,?
COc1ccc(-c2ncc(CN3CCC(CO)(Cc4cccc(OC)c4)CC3)cn2)cc1,-7.3%,-2.5%,/,?,-8.8%
CCOC(=O)c1csc(NC(=O)c2ccc(OC)c(OC)c2)n1,-2.8%,0.5%,7.5%,-1.1%,5.0%
Clc1ccccc1Nc1ncnc2c1nc1n2CCCCC1,/,/,/,16.9µM*,/
COc1ccc(N/C=C/C(=O)c2sc(-c3ccccc3)nc2C)cc1,-2.2%,-2.3%,-13.5%,6.75µM*,-5.7%
CCOC(=O)Cn1cnc2c(sc3nc(C)cc(C)c32)c1=O,?,?,/,12µM*,?
COc1cc(CNc2ccc(NC(C)=O)cc2)ccc1OCc1ccccc1C,13.3%,?,14.9%,15.1µM*,?
SMILES,NPC1 promoter act,Rab9 prom act,SMN2 splice enh,FLuc modulator,ELG1 genotoxic
COc1ccc(C(=O)Nc2ccccc2C(=O)NC(Cc2ccc(O)cc2)C(=O)NNC(=O)c2ccccc2)cc1 (stereo not given),-1.2%,0.4%,22.2%,4.78µM*,-5.1%
O=C(CCS(=O)(=O)c1ccccc1)Nc1ccc(Cl)cn1,5.8%,?,/,?,14.7%
O=C(O)c1cccc(NC(=S)NCc2ccccc2)c1,16.2%,?,/,15.1µM*,1.8%
Cc1ccc(SCc2ccc(C(=O)Nc3ccccc3C(=O)NC(C)C)cc2)cc1,1.9%,-1.0%,/,3.4%,9.8%
Cc1cnc(C(=O)Nc2ccc(F)cc2)cn1,2.51µM*,?,12.6µM*,23.9µM*,?
O=C(COc1ccccc1F)Nc1c(C(=O)Nc2cccc(F)c2)oc2ccccc12,/,/,6.0%,5.6%,/
CCc1nnc(NC(=O)c2ccc3nc(CC)c(CC)nc3c2)s1,13.4%,24.9%,7.2%,?,11.9%
CCc1c(C(=O)Nc2ccc(C)c(C)c2)[nH]c(C)c1C(C)=O,?,3.16µM*,/,15.1µM*,?

# Bioassay records as filed in PubChem BioAssay.
